# Source: PubChem
# Rows were chosen to be rich in hits. Some 1.9% of all compounds tested hit in one or more screens of this group.
# IL2 activator: IL-2 activation. IL-2 activation reporter assay, cell-based qHTS; stimulated with anti-CD3/CD4/CD28 beads; in transgenic mouse T cells. activation, % (series mostly up to about 46 µM). hit rate 0.065% among 360,000; in the data active means activation above about 50%; inconclusive means mostly about 30% to 49%
#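 Screening format: compound pinned onto unstimulated transgenic mouse T cells, 60 min incubation, then anti-CD3/anti-CD4/anti-CD28 bead stimulation for 18 hours at 37 degrees C, followed by EGFP and DsRed detection.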
# PKM2 activator: activators of human pyruvate kinase M2. Potency, µM (titrated, usually from 57.5 µM), hits mostly activators. purified PKM2, Kinase-Glo ATP luminescence, activation; response scale: 0% is enzyme alone, no compound. hit rate 0.34% among 260,000. P14618. AID 1631; further: nearly all actives have a fitted effect of over 55% in size
# Target sequence (P14618 whole entry, looked up): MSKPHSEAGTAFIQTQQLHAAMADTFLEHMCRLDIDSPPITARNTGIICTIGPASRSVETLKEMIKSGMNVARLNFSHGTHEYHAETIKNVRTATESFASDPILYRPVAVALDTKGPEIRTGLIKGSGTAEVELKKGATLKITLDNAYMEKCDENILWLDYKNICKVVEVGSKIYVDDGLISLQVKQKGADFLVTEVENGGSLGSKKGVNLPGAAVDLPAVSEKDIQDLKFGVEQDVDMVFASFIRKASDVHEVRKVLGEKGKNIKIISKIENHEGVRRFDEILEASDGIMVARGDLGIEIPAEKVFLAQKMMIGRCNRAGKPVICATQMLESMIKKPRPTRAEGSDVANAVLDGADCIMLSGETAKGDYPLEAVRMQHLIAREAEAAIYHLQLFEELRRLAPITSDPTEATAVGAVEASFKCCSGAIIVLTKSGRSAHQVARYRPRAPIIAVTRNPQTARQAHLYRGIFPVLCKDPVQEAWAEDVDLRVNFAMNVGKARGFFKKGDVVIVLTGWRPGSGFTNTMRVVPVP
#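 Purified hPK-M2 (>95%) run at intermediate activity with 0.1 mM ADP and 0.5 mM PEP in 50 mM imidazole pH 7.2, KCl, MgCl2; 1 h room temperature. ATP formed read by Kinase-Glo luminescence; normalized to uninhibited and no-enzyme controls.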
# ClpP mod: qHTS Assay for Activators of ClpP; hit rate 1.9% among 340,000; Potency, µM (titrated, usually from 57.5 µM); ATP-dependent Clp protease proteolytic subunit (Bacillus subtilis (strain 168)), P80244; purified B. subtilis ClpP, FRET peptide cleavage, 20 min; active means well fitted falling curve with a large enough effect; inconclusive means small, poorly fitted or top-dose-only effect; inactive means no such curve, though single readings can be large or run the other way; further: the source files actives as falling curves though it sought activators and does not explain the sign; nearly all actives have a fitted effect of over 65% in size
#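 Buffer: 100 mM Tris/HCl pH8, 100 mM KCl, 0.05% low protease BSA, 2.5% glycerol, 0.01% Tween-20. ClpP 10 microg/mL final; 20 min RT; delta FRET normalized to ADEP and DMSO controls.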
# Pin1 inh: inhibitors of human Pin1; Q13526; Pin1 FP peptide displacement, HiFluor488, 10 min; Potency, µM (series often up to 115 µM), hits mostly inhibitors; hit rate 0.009% among 390,000; AID 504891; active means well fitted inhibition curve with a large enough effect in the polarisation, with a control signal flat, not every such curve was filed as active; inconclusive means small, poorly fitted or top-dose-only effect, or effect the other way, or a change in a side signal; inactive means no such curve, though single readings can be large or run the other way; the % refers to the polarisation
# Target sequence (Q13526 whole entry, looked up): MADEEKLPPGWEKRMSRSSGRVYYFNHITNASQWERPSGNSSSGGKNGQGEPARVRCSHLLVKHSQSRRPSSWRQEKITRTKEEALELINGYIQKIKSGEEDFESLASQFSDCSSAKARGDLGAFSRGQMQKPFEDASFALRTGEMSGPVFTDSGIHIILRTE
# USP2a block: inhibitors of human ubiquitin-specific protease USP2a | O75604 | USP2 core, Ub-CHOP2 coupled fluorogenic reporter, 485/531 | Potency, µM (series often up to 38.3 µM), hits mostly inhibitors | hit rate 0.01% among 330,000 | AID 463254
#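 Deubiquitinase activity read as fluorescence (485/531 nm) after Ub-CHOP2 cleavage activates the enterokinase reporter on its substrate; USP2 core 10nM, Ub-CHOP2 and substrate 25nM each, 30min compound preincubation then 60min RT; data normalized to NEM, curves fitted.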
# a7 integrin act: integrin-mediated muscular dystrophy alleviation activation. alpha7betagal myoblasts, beta-gal FDG fluorescence, 48 h. Potency, µM (top dose mostly 38.3 µM), actives largely listed as activators. hit rate 0.064% among 350,000. AID 624291; further: nearly all actives have a fitted effect of over 60% in size
#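 Alpha7betagal+/- myoblasts (passage 13) were plated 16-24 hr, then exposed to compounds (1:260 dilution of DMSO stock) for 48 hours at 37C. After MPER lysis, β-galactosidase reporter activity was read as FDG fluorescence (ex 480/em 540) after 30 minutes.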
# A number is an active result; i = inactive; ? = inconclusive; nt = not tested or not shown; [ ] = dose if it differs, or a comment. Unless noted, the call rests on the fitted dose curve; in most records, active means well fitted curve in the direction sought with a large enough effect; inconclusive means small, poorly fitted or top-dose-only effect, or another doubt; inactive means no such curve, though single readings can be large; an effect the other way counts as inactive or inconclusive.
SMILES,IL2 activator,PKM2 activator,ClpP mod,Pin1 inh,USP2a block,a7 integrin act
COc1cc2c(cc1NCc1ccc3c(c1)OCO3)oc1ccccc12,i,i,25.1µM,i,i,i
COC(=O)c1[nH]c2cccc(OC)c2c1NC(=O)C(C)N1CCC(C)CC1 (stereo unspecified),i,i,32µM,i,i,i
O=C(Nc1cccnc1)c1cc2c(ccc3ccccc32)o1,i,i,25.1µM,?,nt,i
CCN1CCN(C(=O)Cn2ncc3c4ccccc4n(Cc4c(C)cc(C)cc4C)c3c2=O)CC1,nt,nt,i,i,nt,nt
CCOC(=O)c1cnc(-n2nc(C)cc2C)nc1NC,i,i,32µM,i,i,i
COC(=O)C(CC(C)C)Oc1ccc2c(C)cc(=O)oc2c1 (stereo unspecified),i,i,15.8µM,i,i,i
N#Cc1nc(N(c2ccccc2)c2ccccc2)nc(-n2cccc2)n1,nt,nt,i,i,nt,nt
C/C(=N\Nc1ncnc2sc(C)c(C)c12)c1ccccn1,122,nt,nt,?,i,i
O=S(=O)(Nc1ccc(Cl)cc1)c1ccc2c(c1)CCO2,i,18µM,nt,i,i,i
O=C(NNC(=O)c1ccccc1Cl)c1cc2cc(OC(F)(F)F)ccc2[nH]1,i,i,15.8µM,i,i,i
COc1ccc(C2Nc3ccccc3C(=O)N2c2ccc(C)cc2)cc1Cn1nc(C)c([N+](=O)[O-])c1C (stereo unspecified),i,i,i,i,i,i
CCN(CC)c1ccc(/C=C/c2ccc3ccccc3n2)cc1,nt,nt,i,nt,nt,nt
Cc1ccc(-c2csc3ncnc(-n4cnc5ccccc54)c23)cc1,i,i,28µM,i,i,i
Cc1ccc(S(=O)(=O)N2CCC(C(=O)NCCc3ccccn3)CC2)cc1,i,i,22.4µM,i,i,i
c1ccc2c(c1)[nH]c1c(N3CCOCC3)ncnc12,i,i,i,i,i,i
O=C(Nc1ncc2c(n1)-c1ccccc1OC2)c1ccc(Cl)cc1Cl,i,i,35µM,i,i,i
CCS(=O)(=O)Nc1ccccc1C(N)=O,i,i,nt,i,i,i
Cc1ccc(-c2cc(C(F)F)nc(NCc3cccs3)n2)cc1,i,i,i,i,i,i
Clc1ccc(Cl)c(OCc2cc(-c3ccccc3Cl)on2)c1,i,i,14µM,i,i,i
NS(=O)(=O)c1cccc(NC(=O)CSc2nc3ccc(Cl)cc3[nH]2)c1,i,i,14µM,i,i,i
COC(=O)C1=C(C(=O)OC)[C@@H]2N(C)c3ccccc3[C@@]23C[C@@H](C(=O)OC)N(S(=O)(=O)c2ccc([N+](=O)[O-])cc2)C3=N1,nt,i[11.5 µM],nt,nt,nt,nt
COc1ccc(C(=O)c2sc(NC(C)C)nc2N)cc1OC,i,i,25µM,i,i,i
CCOc1nc(-c2ccccc2)ccc1-c1noc(COc2ccccc2)n1,i,i,?,i,i,i
c1ccc2oc(-c3ccc4nc[nH]c4c3)nc2c1,i,i,25.1µM,i,i,i
Cc1nn(-c2ccccc2)c2sc(C(=O)OCc3nnc(-c4ccccc4)o3)cc12,i,i,14.1µM,i,i,i
SMILES,IL2 activator,PKM2 activator,ClpP mod,Pin1 inh,USP2a block,a7 integrin act
COc1cccc(C(=O)Nc2ccc(-c3nc4ccccc4o3)c(O)c2)c1,i,i,28µM,i,i,i
CC(NC(=O)Cn1c(-c2cccs2)cc2cc(F)ccc21)c1ccccc1 (stereo unspecified),nt,nt,28µM,i,nt,nt
CCCNC(=O)C1CCN(c2nc(C)cc(C)n2)CC1,i,i,15.8µM,i,i,i
O=C(NC1CCCCC1)c1ccc(Cn2c(SCc3cccc(F)c3)nc3cccnc32)cc1,nt,nt,i,?,nt,nt
O=C(O)c1ccccc1SC1=NS(=O)(=O)c2ccccc21,nt,nt,nt,i,nt,nt
Cc1ccc(C)c(S(=O)(=O)N2CCN(C(=O)/C=C/c3ccco3)CC2)c1,i,nt,i,i,22µM,i
CCCCNc1nc(C)nc2c1nc(-c1ccccc1)n2CCN1CCCCC1,nt,i,nt,nt,nt,nt
CCC(C)NC(=O)c1[nH]c2cc(OC)ccc2c1Sc1ccc(C)cc1 (stereo unspecified),nt,nt,28.2µM,i,nt,nt
COc1ccc(OC)c(-c2cc(C(=O)N3CCc4ccccc4C3)no2)c1,i,i,25.1µM,i,i,i
COC(=O)c1[nH]c2cccc(OC)c2c1NC(=O)CCN1CCN(c2ccccc2OC)CC1,i,i,?,i,i,i
CC(=O)c1ccc(-c2c(C3C4C=CCCC4(C)C(=O)N3Cc3ccccc3)ccc3ccccc23)cc1 (stereo unspecified),nt,nt,nt,i,nt,nt
CCCN1CNc2c(c(=O)[nH]c(=S)n2CCc2ccc(C)cc2C)C1,nt,nt,i,i,nt,nt
COCCn1c(=NC(=O)c2ccco2)sc2cc(C(=O)OC)ccc21,i,i,i,i,i,i
CCOc1ccc2[nH]c(=O)c(CN(CCO)C(=O)c3ccc(F)cc3)cc2c1,i,i,22µM,i,i,i
CCOC(=O)c1c(NC(=O)c2ccccc2N(C)S(=O)(=O)c2ccccc2)sc2c1CCCC2,i,i,13µM,i,i,i
CCc1ccc(NC(=O)CC2C(=O)N(c3cccc(C)c3)C(=O)N2Cc2ccco2)cc1 (stereo unspecified),nt,nt,i,i,nt,nt
CC(=O)Oc1ccc(NC(=O)C2CCCCC2)c(C(=O)O)c1,i,i,28µM,i,i,i[7.66 µM]
O=C(c1cc(-c2cccs2)nc2ccccc12)N1CCN(S(=O)(=O)c2cccc(F)c2)CC1,i,i,28.2µM,i,i,i
Cc1cc(=O)oc2cc(OCC(=O)Nc3ccc(N4CCC(C)CC4)cc3)ccc12,i,i,i,i,i,?
CCOC(=O)c1sc2nc(N3CCOCC3)c3c(c2c1N)CCN(Cc1ccccc1)C3,i,i,25µM,i,i,i
Cc1cc(C)n2ncc(C(=O)NCCc3ccccc3)c2n1,i,i,28µM,i,nt,i
COc1cc(OC)cc(-c2nnc3n2N=C(c2ccccc2OC)CS3)c1,nt,nt,nt,i,nt,nt
COC(=O)c1cc2c(C)nn(-c3ccccc3)c2s1,i,i,31.6µM,i,i,i
Nc1ncc(-c2cccc(-c3nn4c(=O)cc(N5CCNCC5)nc4s3)c2)cn1,nt,nt,nt,i,nt,nt
C=CCNC(=O)c1cnn2c1NC(=C)C=C2C,nt,nt,i,nt,nt,nt
NC(=O)c1ccccc1NS(=O)(=O)Cc1ccc(Cl)cc1,i,i,22µM,i,i,i
C/C=C\C=C/C(=O)Nc1cccc(C2=NOC3(C2)C[C@@H](C(N)=O)N(C(=O)CCCCC)C3)c1 (stereo partly specified),i,?,i,i,i,i
